Sampled rows, rich in hits. Any-hit rate of the full collection: about 19%.
DT40 TDP1 CPT: DT40-hTDP1 cell growth loss with CPT; chicken DT40 Tdp1-/-;hTDP1 cells + 20 nM CPT, ATP luminescence, 48 h; Potency, µM (highest dose often 46.2 µM), for the others: at the top dose activity change, negative = growth inhibition, usual class: inhibitors; 420,000 tested, 12% active; further: nearly all actives have a fitted effect of over 55% in size
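Cell growth measured by CellTiter-Glo luminescence after a minimum 48 h, 37 C compound exposure with 20 nM CPT in Tdp1-knockout DT40 cells stably expressing hTDP1, seeded 400/well; qHTS titration format.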
HT1080 IDH1KD tx: HT-1080 IDH1 knockdown cell toxicity (counter line) | HT-1080 IDH1 knockdown viability, ATP luminescence, 48 h | Potency, µM (top dose mostly 46.1 µM), for the others: top-dose activity, negative = toxicity, usual class: cytotoxic | 360,000 tested, 2% active | AID 686971;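 further: 0% = DMSO wells and -100% = cell-free medium wells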
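CellTiter-Glo luminescence after 48 h compound exposure at 37 degrees C of IDH1-knockdown HT-1080 cells in 5% FBS RPMI. %Activity scaled between DMSO wells and cell-free media wells, with curves fitted and assigned curve classes.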
HT1080-NT tox: kills 2HG-producing HT-1080-NT fibrosarcoma cells. HT-1080-NT fibrosarcoma viability, CellTiter-Glo ATP luminescence, 48 h. Potency, µM (highest dose often 46.1 µM), inactives show at the highest dose activity, negative = less viability, hits mostly cytotoxic. 360,000 tested, 1.6% active. AID 686970;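 further: NT is the 2HG producing partner of a matched IDH1 knockdown line; 0% = DMSO-treated cells and -100% = media-only wells without cells; nearly all actives have a fitted effect of over 55% in size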
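Fibrosarcoma NT cells, 750 per well in 5% FBS RPMI, were exposed to compound for 48 hours. Viability: CellTiter-Glo luminescence.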
TDP1 cell noCPT: qHTS for Inhibitors of human tyrosyl-DNA phosphodiesterase 1 (TDP1): qHTS in cells in absence of CPT. 420,000 tested, 15% active. Potency, µM (titrated, usually from 46.2 µM), inactives show at the highest dose activity change, negative = growth inhibition, actives largely listed as inhibitors. DT40 Tdp1-/- hTDP1 cells, no CPT, ATP luminescence, 48 h. AID 686978, 2013; further: nearly all actives have a fitted effect of over 55% in size
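Cells were dispensed at 400 per well, compounds added by pin tool, plates incubated ≥48 hr at 37 °C, then CellTiter-Glo added for 30 min at room temperature before luminescence reading. Line: DT40 Tdp1-/- complemented with hTDP1; camptothecin omitted.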
KB-V1 MDR tox: kills drug-selected multidrug resistant KB-V1 cells; 400,000 tested, 3.4% active; AID 1347076; Potency, µM (series often up to 46.1 µM), hits mostly cytotoxic; KB-V1 MDR cells viability, CellTiter-Glo, 72 h; further: nearly all actives have a fitted effect of over 60% in size
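qHTS viability screen in drug-selected KB-V1 MDR cells: 72 h compound treatment at 37 degrees C, ATP luminescence end point.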
KB-3-1 tox: kills parental KB-3-1 adenocarcinoma cells; KB-3-1 viability, CellTiter-Glo ATP luminescence, 72 h; Potency, µM (series often up to 46.1 µM), actives largely listed as cytotoxic; 400,000 tested, 1.4% active; AID 1347075; further: nearly all actives have a fitted effect of over 60% in size
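Cytotoxicity measured as CellTiter-Glo luminescence after 72 h at 37 C. Compound titrations were pinned onto drug-naive KB-3-1 parental adenocarcinoma cells grown in DMEM with 10% FBS, and normalized data fitted to concentration-response curves.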
An asterisk follows results filed as active; [ ] = dose if it differs, or a comment. The call rests on the fitted dose curve; in most records, active means well fitted curve in the direction sought with a large enough effect; inconclusive means small, poorly fitted or top-dose-only effect, or another doubt; inactive means no such curve, though single readings can be large; an effect the other way counts as inactive or inconclusive. Unless noted, on the % scale 0 is the no-effect control and ±100 the full control effect; potency means the concentration at half of the fitted maximal effect.

`Cc1ccc(NC(=O)CCN2C(=O)NC3(CCCC3)C2=O)c(C)c1` gave DT40 TDP1 CPT -2%, HT1080 IDH1KD tx -3%, HT1080-NT tox 0%, TDP1 cell noCPT 3.3µM*, KB-V1 MDR tox inactive and KB-3-1 tox inactive.
CCCC1=C(C(=O)OCC)C(c2ccc(OC)c(CSc3ccccn3)c2)C(C#N)=C(N)O1 (configuration not stated) was read as DT40 TDP1 CPT inconclusive, HT1080 IDH1KD tx -8%, HT1080-NT tox -6%, TDP1 cell noCPT inconclusive, KB-V1 MDR tox 21µM* and KB-3-1 tox inactive.
COc1ccc(NC(=O)NC(C)c2c(-n3cccc3)sc3c2CCN(C)C3)c(OC)c1 (configuration not stated) was read as DT40 TDP1 CPT inconclusive and TDP1 cell noCPT 23µM*.
For Cc1ccccc1-c1cc(C(=O)NCc2cccc(Br)c2)n(CC2CC(c3cccnc3)=NO2)n1 (configuration not stated) the results were DT40 TDP1 CPT inconclusive, HT1080 IDH1KD tx -3%, HT1080-NT tox -6%, TDP1 cell noCPT 18µM*, KB-V1 MDR tox inconclusive and KB-3-1 tox inactive.
For CCN1C(=O)[C@@H]2[C@@H](c3ccc(-c4ccc(F)cc4)cc3)N3CCCC[C@@]3(C(=O)OC)[C@@H]2C1=O the results were DT40 TDP1 CPT inconclusive, HT1080 IDH1KD tx inconclusive, HT1080-NT tox -10%, TDP1 cell noCPT 23µM*, KB-V1 MDR tox inconclusive and KB-3-1 tox inactive.
`O=C(CCCN1C(=O)/C(=C/c2ccccc2Cl)SC1=S)NCCCN1CCOCC1` gave DT40 TDP1 CPT 21µM*, HT1080 IDH1KD tx -13%, HT1080-NT tox -1% and TDP1 cell noCPT inconclusive.
For C[C@H]1CN([C@@H](C)CO)C(=O)c2cc(Br)cnc2O[C@@H]1CN(C)C(=O)c1ccncc1 the results were DT40 TDP1 CPT 6%, HT1080 IDH1KD tx 6%, HT1080-NT tox 16%, TDP1 cell noCPT -3%, KB-V1 MDR tox inactive and KB-3-1 tox inactive.
`O=C1CC(C(=O)N2CCOc3ccc(CN4CCC(Oc5cccnc5)CC4)cc3C2)c2ccccc21` (configuration not stated) gave DT40 TDP1 CPT -6%[9.04 µM] and TDP1 cell noCPT inconclusive.
O=C(CNc1ccc(C(F)(F)F)cc1[N+](=O)[O-])OCC(=O)c1ccccc1 was read as DT40 TDP1 CPT 0%, HT1080 IDH1KD tx 9%, HT1080-NT tox 7%, TDP1 cell noCPT -6%, KB-V1 MDR tox inactive and KB-3-1 tox inactive.
Screening Nc1ccc(C(=O)N/N=C/c2cn(Cc3ccc(F)cc3)c3ccccc23)cc1 returned DT40 TDP1 CPT -26%, HT1080 IDH1KD tx -25%, HT1080-NT tox -17%, TDP1 cell noCPT -10%, KB-V1 MDR tox inactive and KB-3-1 tox inactive.
For Cc1ccccc1OCc1nc2ccc(S(=O)(=O)N3CCOCC3)cc2[nH]1 the results were DT40 TDP1 CPT inconclusive, HT1080 IDH1KD tx 2%, HT1080-NT tox -9%, TDP1 cell noCPT -21%, KB-V1 MDR tox 21µM* and KB-3-1 tox inactive.
O=[N+]([O-])c1ccccc1N=Nc1ccc(O)cc1O was read as DT40 TDP1 CPT inconclusive, HT1080 IDH1KD tx -11%, HT1080-NT tox -9%, TDP1 cell noCPT 26µM*, KB-V1 MDR tox inactive and KB-3-1 tox inactive.
CCCC(=O)N1CCOCC1c1cc(C(=O)NCc2ccccc2)no1 (configuration not stated) was read as DT40 TDP1 CPT -1%, HT1080 IDH1KD tx 0%, HT1080-NT tox 8%, TDP1 cell noCPT 8%, KB-V1 MDR tox inactive and KB-3-1 tox inactive.
`CCOc1ccc(-c2nn(-c3ccccc3)cc2/C=C(\C#N)S(=O)(=O)c2ccccc2)cc1C` gave DT40 TDP1 CPT inconclusive, HT1080 IDH1KD tx inconclusive, HT1080-NT tox 28%, TDP1 cell noCPT 13µM*, KB-V1 MDR tox inconclusive and KB-3-1 tox inconclusive.
Screening C[C@H](CCC(=O)O)[C@H]1CC[C@@H]2[C@H]3CC[C@H]4C[C@H](O)CC[C@]4(C)[C@@H]3CC[C@@]21C returned DT40 TDP1 CPT 2% and TDP1 cell noCPT -11%.
For CS(=O)(=O)c1ccc2nc(NC(=O)Nc3ccc(Cl)c(Cl)c3)sc2c1 the results were DT40 TDP1 CPT inconclusive, HT1080 IDH1KD tx -4%, HT1080-NT tox inconclusive, TDP1 cell noCPT 9.2µM*, KB-V1 MDR tox inactive and KB-3-1 tox inactive.
For CC(C)c1ccc(C(=O)Nc2ccc(CN3CCOCC3)cc2)cc1 the results were DT40 TDP1 CPT inconclusive, HT1080 IDH1KD tx -18%, HT1080-NT tox 0%, TDP1 cell noCPT inconclusive, KB-V1 MDR tox inactive and KB-3-1 tox inactive.
Screening CCOC(=O)c1cc2c(C)n(-c3ccc(N(C)C)cc3)c(C)c2cc(C(=O)OCC)c1=O returned DT40 TDP1 CPT inconclusive, HT1080 IDH1KD tx 4%, HT1080-NT tox -3%, TDP1 cell noCPT inconclusive, KB-V1 MDR tox inconclusive and KB-3-1 tox inactive.
For CCOC(=O)/C=C/C(=O)N1CCN(C(=O)/C=C/C(=O)OCC)CC1 the results were DT40 TDP1 CPT inconclusive, HT1080 IDH1KD tx -24%, HT1080-NT tox -9%, TDP1 cell noCPT 21µM*, KB-V1 MDR tox inactive and KB-3-1 tox inactive.
Cc1ccc(N2CC(C(=O)OCC(=O)c3ccc([N+](=O)[O-])cc3)CC2=O)cc1 (configuration not stated) was read as DT40 TDP1 CPT -20%, HT1080 IDH1KD tx -10%, HT1080-NT tox 1%, TDP1 cell noCPT -3%, KB-V1 MDR tox inactive and KB-3-1 tox inactive.
Screening CCOC(=O)c1cn(-c2ccccc2)nc1-c1ccncc1 returned DT40 TDP1 CPT -4%, HT1080 IDH1KD tx 0%, HT1080-NT tox 0%, TDP1 cell noCPT 2%, KB-V1 MDR tox 18µM* and KB-3-1 tox inconclusive.
COc1ccc(-c2oc3c(c2C#CC(C)(C)O)C(OC)CCC3)cc1 (configuration not stated) was read as DT40 TDP1 CPT inconclusive, HT1080 IDH1KD tx -4%, HT1080-NT tox inconclusive, TDP1 cell noCPT 16µM*, KB-V1 MDR tox inactive and KB-3-1 tox inactive.
For COc1ccc(C2=C(C)C(=O)N(Cc3ccc(C(=O)NCc4ccccc4C)cc3)S2(=O)=O)cc1 the results were DT40 TDP1 CPT inconclusive, TDP1 cell noCPT inconclusive, KB-V1 MDR tox inactive and KB-3-1 tox inactive.
For CCOC(=O)c1sc2nc(SC)nc(-c3ccc(Cl)cc3)c2c1N the results were DT40 TDP1 CPT 21µM*, HT1080 IDH1KD tx 16%, HT1080-NT tox 11%, TDP1 cell noCPT 15µM*, KB-V1 MDR tox inactive and KB-3-1 tox inactive.
For COc1ccccc1-c1ccnc(-n2ncc(C(=O)NCc3cccnc3)c2C)n1 the results were DT40 TDP1 CPT 27%[9.04 µM] and TDP1 cell noCPT -14%.
Screening N#Cc1ccccc1CSc1nnc(-c2ccccc2)o1 returned KB-V1 MDR tox inconclusive and KB-3-1 tox inactive.
COc1ccc(NC(=O)c2ccc(S(=O)(=O)N3CCCCCC3)cc2)c(OC)c1 was read as DT40 TDP1 CPT -27%, HT1080 IDH1KD tx 1%, HT1080-NT tox -10%, TDP1 cell noCPT 13µM*, KB-V1 MDR tox inactive and KB-3-1 tox inactive.
Cn1c(=O)oc2cc(S(=O)(=O)N3CCCC(C(=O)NCCN4CCOCC4)C3)ccc21 (configuration not stated) was read as DT40 TDP1 CPT -2%, HT1080 IDH1KD tx -5%, HT1080-NT tox -7%, TDP1 cell noCPT -5%, KB-V1 MDR tox inactive and KB-3-1 tox inactive.
